The values below come from PubChem BioAssay AID1224865 (Sanford-Burnham Center for Chemical Genomics, 2016).

SMILES strings stand for the structures. Values joined by “and” are separate entries in the source; they are usually repeats but may differ in a detail not shown here. Identical values can stand only once. The whole screen tested about 360,000 compounds, of which about 1,100 (0.31%) were called active. Cut-off read from the data, not from the text of the source: active = activity change above about 30% (passing the limit was not always enough); inactive = the rest. The full list was thinned out, with actives kept by preference. Where a structure was tested more than once in an assay, its records may differ in their call.

The target of the assay is Hepatocyte nuclear factor 4-alpha (Homo sapiens) (UniProt P41235). Nature of the assay: change in binding of human HNF4A to DNA, primary screen, biochemical, fluorescence polarization, FITC-DNA (AID 1224865). Particulars: 1 h, at 10 µM, stronger effect = higher value. Background: In fluorescence polarisation assays a small probe gives low polarisation when free and higher when bound to something large.
Hepatocyte nuclear factor 4-alpha (Homo sapiens), sequence (P41235 whole entry, looked up): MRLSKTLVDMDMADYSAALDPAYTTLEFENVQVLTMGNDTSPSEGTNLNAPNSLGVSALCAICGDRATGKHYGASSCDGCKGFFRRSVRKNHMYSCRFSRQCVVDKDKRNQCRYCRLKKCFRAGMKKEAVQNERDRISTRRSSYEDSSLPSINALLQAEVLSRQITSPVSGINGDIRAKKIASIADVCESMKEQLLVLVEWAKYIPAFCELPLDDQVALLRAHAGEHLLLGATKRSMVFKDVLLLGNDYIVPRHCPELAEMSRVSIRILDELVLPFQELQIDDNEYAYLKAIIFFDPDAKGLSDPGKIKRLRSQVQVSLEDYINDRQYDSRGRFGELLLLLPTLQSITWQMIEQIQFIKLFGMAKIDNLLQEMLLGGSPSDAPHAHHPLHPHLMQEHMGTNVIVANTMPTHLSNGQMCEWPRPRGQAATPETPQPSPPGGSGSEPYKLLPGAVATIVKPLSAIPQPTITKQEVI
`O=C(NCc1ccccc1)C1CNCC(C(=O)NCc2ccccc2)C1` (configuration not stated): the activity change is -1.7% (inactive).
Consider `COc1ccc(C(=O)N2CCCCC2c2cc(C(=O)Nc3ccc(F)c(Cl)c3)no2)cc1` (configuration not stated), for which the activity change was -0.55% (inactive).
The value for `COc1ccc(NC2=CC(=S)NC(C)(C)C2)cc1` was 39.2% (active); that for `Cc1ccccc1OCCC(=O)Nc1c(C)n(C)n(-c2ccccc2)c1=O` was -0.09% (inactive); that for `CC1=CC2=NC(=O)/C(=C/c3coc4ccccc4c3=O)C(=N)N2O1` was 6.6% (inactive).
In the case of `COc1cc(/C=N\NC(=O)c2nonc2N)c(OC)cc1Br` it was -0.19% (inactive); in that of `CCOc1ccc(Oc2nc(C)cc(OC)n2)nn1`, 0.35% (inactive); in that of `CCc1ccc(C2C(C#N)=C(N)N(N(C)C)C3=C2C(=O)CCC3)s1` (configuration not stated), 0.21% (inactive).
Consider `Cc1cc(=O)oc2cc(OC(C)C(=O)Nc3ccc(N4CCOCC4)cc3)ccc12` (configuration not stated), for which the activity change was -19.2% (inactive).
The value for `Cc1c(N=Nc2ccc(N(C)C)cc2)c(=O)n(-c2ccccc2)n1C` was 35.5% (active); that for `CN(C)C(=O)CCC(=O)N1CCCCC1C(=O)Nc1ccc(Oc2ccccc2F)cc1` (configuration not stated) was 1.87% (inactive).
In the case of `COCCCn1c(=O)/c(=C/c2ccccc2OC(C)C)s/c1=C(\C#N)C(=O)Nc1ccc(C(=O)O)cc1` it was 21.5% (inactive).
For `Cc1nc(SCC(=O)N2CC(=O)Nc3ccccc32)c2c(C)c(C)sc2n1`, the activity change was -0.27% (inactive).
On to `NC(CSC(c1ccccc1)(c1ccccc1)c1ccc(-c2ccccc2)cc1)C(=O)O` (configuration not stated), for which the activity change is -4.58% (inactive).
As to `COc1cc(/C=C(\C#N)c2nc3c(s2)CC(C)CC3)ccc1O` (configuration not stated), the activity change is 74% (active).
Turning to `CCc1ccc2oc(-c3ccc(N)cc3)nc2c1`, the activity change was 71.8% (active).
Turning to `CCCCOC(=O)Nc1nnc(CC(=O)NCc2ccccc2)s1`, the activity change is -1.39% (inactive).
Consider `COc1ccc(CCNC2=CC(=O)CC(C)(C)C2)cc1`, for which the activity change was 2.16% (inactive).
`CCCCc1nccn1CCn1ccnc1CCCC`: the activity change was -1.42% (inactive).
In the case of `Cc1cc(NC(=O)CSc2nccn2-c2ccc([N+](=O)[O-])cc2)no1` it was 35.4% (active); in that of `Cc1c(C(=O)Nc2cccc(Cl)c2)cn2c(nc3ccccc32)c1C#N`, 0.36% (inactive).
Turning to `Cc1ccc(S(=O)(=O)c2ccc(Cl)cc2)cc1S(=O)(=O)NC(C(=O)O)C(C)C` (configuration not stated), the activity change was -3.32% (inactive).
As to `COc1cccc(NS(=O)(=O)c2ccc3[nH]cc(C(=O)NCCCOC(C)C)c(=O)c3c2)c1`, the activity change is 0.82% (inactive).
In the case of `CC1=C(C(=O)Nc2cccc(C(=O)NCC(C)c3ccccc3)c2)SCCO1` (configuration not stated), the activity change was -3.05% (inactive).
As for `O=C(CSc1nnc(Cn2cnc3ccccc32)o1)c1ccccc1`, the activity change is 1.06% (inactive).
The value for `CCOCCCNC(=O)Cc1cc(=O)[nH]c(=O)[nH]1` was -0.4% (inactive); that for `Cc1ccc(C(=O)OCC(=O)NC2CCCCCCC2)cc1C` was -0.78% (inactive); that for `N#CCCN1CCN(S(=O)(=O)c2ccc(S(=O)(=O)NC3CCCCC3)cc2)CC1` was 0.96% (inactive).
`Cc1nc(SCC(=O)N2CCc3ccccc3C2)c2c(C)c(C)sc2n1`: the activity change was -0.31% (inactive).
In the case of `Cc1ccc(N2C(=O)C(CC(=O)Nc3cccc(F)c3)N(CCc3ccncc3)C2=O)cc1` (configuration not stated) it was 0.66% (inactive); in that of `CCc1ccc2nc3sc(C(=O)Nc4nnc(CC)s4)c(N)c3cc2c1`, 45.1% (active); in that of `Cc1cc(C(=O)CC#N)c(C)n1-c1c(C)n(C)n(-c2ccccc2)c1=O`, 11.5% (inactive).
Take `O=C(CC1SC(=Nc2ccccc2F)N(CCN2CCOCC2)C1=O)Nc1ccc(F)cc1F` (configuration not stated): the activity change is 2.99% (inactive).
The value for `COc1cc(/C=C2/SC(=S)N(Cc3ccccc3)C2=O)cc(OC)c1O` was 48.1% (active); that for `COc1ccc(/C(C)=N/N2CCOCC2)c(O)c1` was 1.11% (inactive).
Regarding `Fc1cccc(Cc2c(-c3ccc(Cl)cc3)nc3ccc(Cl)cn23)c1`, the activity change is 6.82% (inactive).
For the compound `C=CCn1c(SCC(=O)NC(=O)Cc2ccccc2)nc2ccccc2c1=O`, the activity change is 1.95% (inactive).
Take `CCOC(=O)C1CCCN(C(=O)CSc2nnc3nc(C)cc(C)n23)C1` (configuration not stated): the activity change was -2.41% (inactive).
Consider `CCn1c(SCC(=O)Nc2ccc3c(c2)OCCO3)nc2c(c1=O)SC(C)C2` (configuration not stated), for which the activity change is 1.48% (inactive).
The value for `O=C(CCN1C(=O)C2CCCCC2C1=O)Nc1ccc(OC(F)F)cc1` (configuration not stated) was 1.26% (inactive).
In the case of `O=C1Nc2cc(C(=O)N3CCN(c4ccc(F)cc4)CC3)ccc2NC1CSCc1cccc(F)c1` (configuration not stated) it was 102% (active); in that of `COc1ccc(CNC(=O)CN(Cc2ccc(Cl)cc2)S(C)(=O)=O)cc1`, 1.96% (inactive).
Consider `CCCN(CCC)c1nc2c(C)cccn2c(=O)c1/C=C1/SC(=S)N(Cc2ccco2)C1=O`, for which the activity change was 8.02% (inactive).
Take `CC(C)(C)NC(=O)c1ccc(Cn2cc(C(F)(F)F)ccc2=O)cc1`: the activity change was -4.39% (inactive).
In the case of `CCn1c(/C=C/c2ccc([N+](=O)[O-])o2)nc2ccccc2c1=O` it was 92.1% (active); in that of `CC/C(=C(/c1ccccc1)c1ccc(OCC[N+](C)(C)C)cc1)c1ccccc1`, 7.53% (inactive).
In the case of `c1ccc2cc3[nH]c(CN4CCCCC4)nc3cc2c1` it was 33.4% (active).
The value for `CCCn1nc(C(=O)N2CCCc3ccccc32)c2ccccc2c1=O` was 0.42% (inactive); that for `Cc1ccn2c(c1)nc(=O)c1cc(S(=O)(=O)N3CCC(C)CC3)ccc12` was 4.48% (inactive).
For `COc1ccc(CCNC(=O)C(=O)NCC2OCCN2S(=O)(=O)c2cccs2)cc1OC` (configuration not stated), the activity change is 5.44% (inactive).
The value for `CC(C)Oc1ccc(C(=O)NCC(=O)Nc2ccc3c(c2)CCC3)cc1` was -0.66% (inactive).
The value for `Cc1cccn2c(=O)c(C=O)c(Nc3ccc(S(N)(=O)=O)cc3)nc12` was -2.3% (inactive); that for `COc1cccc(-c2ccc3c(c2)S(=O)(=O)c2cccc(C(=O)O)c2C3=O)c1OC` was 1.88% (inactive).
The value for `NNc1cccc(C=Cc2ccccc2)cc1=O` was 37.5% (active); that for `CC(C)n1c(O)c(N=Nc2ccccn2)c2ccccc21` was 0.04% (inactive).
As for `CC(=O)NC(CC(=O)Nc1nc(-c2ccccc2)c(C(C)=O)s1)c1ccccc1` (configuration not stated), the activity change was 0.99% (inactive).
As to `CC(C)C[C@H](NC(=O)[C@@H]1O[C@H]1C(=O)O)C(=O)NCCCCN=C(N)N`, the activity change was 2.71% (inactive).
The value for `CCOC(=O)N1CCN(C(=O)C2CCN(S(C)(=O)=O)CC2)CC1` was 30.5% (active); that for `CCOC(=O)C1CCN(C(=O)C2CCN(S(=O)(=O)CC)CC2)CC1` was -4.66% (inactive).
The value for `COc1ccc(CCNC(=O)CN(C)S(=O)(=O)c2ccc3nc(C)sc3c2)cc1OC` was 3.34% (inactive); that for `CCOC(OCC)c1ccc(/C=C\c2nccc(N)n2)cc1` was 2.56% (inactive).
For `O=S(=O)(Cc1ccc(Cl)cc1Cl)c1ccc(Cl)cc1`, the activity change was 1.8% (inactive).
`Cc1sc2nc(-c3ccccc3F)oc(=O)c2c1C`: the activity change is 0.82% (inactive).
Turning to `O=C1CSC(c2cccc(F)c2)N1c1ccc(O)cc1` (configuration not stated), the activity change was 1.06% (inactive).
In the case of `O=C1CCC(C(=O)N2CCCCO2)CN1Cc1cccc(C(F)(F)F)c1` (configuration not stated) it was 1.26% (inactive); in that of `CC1C(=O)Nc2ccccc2N1C(=O)c1ccc(F)cc1F` (configuration not stated), 2.72% (inactive); in that of `C=CCn1c(SCC(=O)NC23CC4CC(CC(C4)C2)C3)nc(O)cc1=O`, 2.14% (inactive).
The value for `CCC(C)N1C(=O)S/C(=C/c2ccc(Sc3nc4ccccc4[nH]3)o2)C1=O` (configuration not stated) was 77.3% (active); that for `COc1cc(C=NC2CCCCC2)ccc1O` was 1.88% (inactive); that for `CCN(/N=C/c1ccc(N(C)C)cc1)c1nc2ccccc2[nH]1` was -0.96% (inactive).
For `O=C(CCN1C(=O)/C(=C/c2cccs2)SC1=S)NNC(=O)c1cccc(O)c1`, the activity change is 42.1% (active).
The value for `O=S(=O)(Cc1ccccc1)c1nc2ccccc2n1Cc1ccccn1` was -0.31% (inactive); that for `Cc1ccccc1CN1CCN(C(=O)c2cccc(F)c2)CC1` was 3.17% (inactive); that for `CC(C)c1ccc2oc(=O)cc(CN3CCN(Cc4ccccc4)CC3)c2c1` was 2.71% (inactive).
As to `C[C@@H]1CN([C@H](C)CO)C(=O)c2cc(Br)cnc2O[C@@H]1CN(C)Cc1cncnc1`, the activity change is 3.08% (inactive).
The value for `Cc1nc(N)sc1N=Nc1c(C)n(C)n(-c2ccccc2)c1=O` was 6.08% (inactive); that for `COc1ccc(-c2nc3cc(C)ccn3c2NC2CCCCC2)cc1SC1CCCCC1` was 47.8% (active) and 27.6% (inactive); that for `COc1cc(NS(=O)(=O)c2ccc(NC(=O)c3ccc(S(=O)(=O)N4CCCCC4)cc3)cc2)ncn1` was -0.94% (inactive).
The value for `C=CCn1c(SCc2cccc(F)c2)nc2cc(C(=O)N3CCC(C(N)=O)CC3)ccc2c1=O` was 2.05% (inactive); that for `Cc1ccccc1OCCOc1ccc([N+](=O)[O-])cc1/C=N/n1cnnc1` was 0.85% (inactive).
For `COC(=O)c1c(C)oc(C)c1S(=O)(=O)Nc1ccc(C(C)C)cc1`, the activity change was -0.92% (inactive).
`Cc1ccc(CNC(=O)c2cccc3c2C(=O)c2ccc(N4CCC(C)CC4)cc2S3(=O)=O)cc1`: the activity change was 45.8% (active).
Take `Cc1ccc(-c2cnc(C(O)c3cc(Cl)cc(Cl)c3)[nH]2)cc1` (configuration not stated): the activity change is 2.03% (inactive).
The value for `Cn1c2ccccc2c2cc(/C=C(\NC(=O)c3ccccc3)C(=O)NCC(=O)O)ccc21` was 43.6% (active); that for `N[C@@H](Cc1ccccc1)C(=O)N1CCOCC1` was 2.36% (inactive); that for `CCOC(=O)[C@@H]1[C@H]2COc3cc(OC)ccc3[C@H]2N2C(=O)N(c3ccc(F)cc3)C(=O)[C@]12C` was -1.52% (inactive).
The value for `C#CCOCCOCCOCCNc1nc(N2CCN(C(=O)[C@H](CO)n3cc([C@@H](N)C(C)C)nn3)CC2)nc(N2CCN(C(=O)[C@H](CCC(=O)O)n3cc([C@@H](N)[C@H](C)CC)nn3)CC2)n1` was -0.8% (inactive).
